Measurements published in PubChem BioAssay AID1240 (Sanford-Burnham Center for Chemical Genomics, 2008).
The campaign covered roughly 50,000 compounds. About 800 (1.6%) showed an effect of 50% or more. This is one part of a sample in which strong results are shown more often than they occur.

molecular target: Bcl-2-like protein 10 (Homo sapiens) (UniProt Q9HD36); assay: Phenotype converters, Bcl-B/TR3 peptide binding displacement, primary biochemical FP (AID 1240); settings: GST-Bcl-B / FITC-TR3 peptide fluorescence polarization; stronger effect = higher value; compound at 3.75 mg/L;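 also: 0% = Bcl-B with tracer peptide and DMSO and 100% = tracer peptide lacking Bcl-B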
Sequence (Q9HD36 whole entry, looked up): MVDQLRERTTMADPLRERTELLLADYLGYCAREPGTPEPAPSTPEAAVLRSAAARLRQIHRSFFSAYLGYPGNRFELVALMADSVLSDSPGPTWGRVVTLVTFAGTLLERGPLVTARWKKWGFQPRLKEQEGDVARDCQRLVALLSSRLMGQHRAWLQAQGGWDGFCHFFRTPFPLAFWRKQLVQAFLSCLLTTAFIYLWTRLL

SMILES	displacement
O=C(N/N=C\c1ccc(Cl)c(Cl)c1)c1cnccn1	-7.3%
COC(=O)COc1ccc(/C=C2\C(=O)NC(=O)N(C)C2=O)cc1OC	-18.2%
Cc1ccc([N+](=O)[O-])cc1-c1ccc(/C=C2/C(=O)NC(=O)N(c3ccccc3)C2=O)o1	82.8%
COc1ccc(/C=C2\SC(=S)N(C(C)C)C2=O)cc1	-3.9%
CSc1nnc2c(n1)OC(C(=O)c1ccccc1)Nc1ccccc1-2 (stereo not given)	13.5%
Cc1oc2c(CN3CCCC3)c(O)ccc2c(=O)c1-c1nc2ccccc2s1	12.7%
O=c1oc(/C=C\c2ccccc2)nc2ccc(Br)cc12	10.7%
O=C(/C=C/c1ccc(-c2cccc([N+](=O)[O-])c2)o1)c1ccc(F)cc1	3.4%
COc1cc(/C=C2\C(=O)NC(=O)N(c3cccc(Br)c3)C2=O)cc(Cl)c1O	4.4%
CCOC(=O)C1=C(O)/C(=C/c2cccc(Br)c2)SC1=Nc1ccc([N+](=O)[O-])cc1	63.1%
CC1(C)Nc2ccccc2N(CCC(=O)N2CCOCC2)C1=O	9%
COc1ccc(OCC(=O)Nc2ccc(OC)c(OC)c2)cc1	-4.2%
CCOC(=O)C1=C(C)N=c2s/c(=C\c3ccc(N(C)C)o3)c(=O)n2C1c1ccc(F)cc1 (stereo not given)	-22.6%
Cc1ccc([N+](=O)[O-])cc1S(=O)(=O)N1CCOCC1	5.1%
O=c1/c(=C\c2ccc(OS(=O)(=O)c3cccc([N+](=O)[O-])c3)cc2)sc2nc3ccccc3n12	-6.5%
CCOc1cc(/C=C2/C=C(c3ccc(OC)cc3)OC2=O)cc(I)c1OC	-6%
CCOC(=O)C1=C(O)/C(=C/c2ccc(OCC)cc2)SC1=Nc1ccc([N+](=O)[O-])cc1	122%
NS(=O)(=O)c1ccc(NC(=O)COc2ccc3ccccc3c2)cc1	3%
COc1ccc(NC(=O)CSc2nc3ccc(N4C(=O)c5ccccc5C4=O)cc3s2)cc1	1.7%
O=C(COc1ccccc1[N+](=O)[O-])Nc1ccc2oc(-c3ccccc3Br)nc2c1	5.2%
CN(C)N1C(=O)c2ccc3c4c(ccc(c24)C1=O)CC3	6.4%
COc1ccc(/C=C2\SC(=S)N(CCC(=O)Nc3ccccc3C)C2=O)cc1OC	15.4%

SMILES	displacement
O=C1c2ccccc2C(=O)c2c1cc(Cl)cc2N1CCCCC1	2.8%
C(#Cc1ccccc1)CN1CCOCC1	2.4%
CCOC(=O)c1ccccc1NC(=O)c1ccc(N(Cc2ccc(Cl)cc2)S(C)(=O)=O)cc1	12.1%
O=C(Nc1ccc(OC(F)(F)F)cc1)c1cccc([N+](=O)[O-])c1	-1.6%
CCn1c2c(c3cc(C4CCCCC4)ccc31)CCCC2O (stereo not given)	2.5%
CCOc1cc(/C=C2/SC(=S)N(C)C2=O)ccc1OC(=O)c1ccc(F)cc1	13.6%
CC(C)(C)c1ccc(/C=C2\NC(=S)NC2=O)cc1	-20.2%
C=CCOc1ccc(/C=C/C(=O)c2ccc(Cl)cc2)cc1	-2.1%
CCCS(=O)(=O)c1c(S(=O)(=O)CCC)c2c(C)cccn2c1C(N)=O	-9.8%
O=C(N/N=C/c1cccc([N+](=O)[O-])c1)C1CC(=O)N(c2ccc(F)cc2)C1 (stereo not given)	-10.4%
COc1cc(C)nc(Nc2nc(C)c3cc(C)ccc3n2)n1	107%
COc1ccc(C2=NN(C(=O)CCC(=O)O)C(c3ccccc3F)C2)cc1 (stereo not given)	12.3%
Cc1cc(N2C(=O)NC(=O)/C(=C\c3ccc(N4CCOCC4)o3)C2=O)ccc1Br	-33.9%
O=C1NC(=Nc2ccc(Br)cc2)S/C1=C\c1ccc2c(c1)OCO2	68.8%
O=c1oc(-c2ccco2)nc2ccccc12	15.9%
Cc1ccc(/C=C(\C#N)c2nc(-c3ccc([N+](=O)[O-])cc3)cs2)o1	3.5%
Cc1ccc(S(=O)(=O)NCCOc2ccccc2Cl)cc1[N+](=O)[O-]	13%
CCOC(=O)C1C(=O)NCC2CCCC21 (stereo not given)	4.6%
CC(=O)NC1=NC(=O)/C(=C\C=Cc2ccccc2)S1	-42.4%
Cn1cc(/C=C/c2nc3ccccc3c(=O)n2Cc2ccccc2)c2ccccc21	136%
CC(C)(C)OC(=O)COc1ccc2cc(-c3nc4ccccc4s3)c(=O)oc2c1	92%
CCOC(=O)C(=C/C=C1/Sc2ccccc2N1C)C(=O)OCC	131%

SMILES	displacement
Cc1ccccc1OCC(=O)N1CCCc2ccccc21	-4.9%
O=S(=O)(c1ccc2ccccc2c1)N1CCC(Cc2ccccc2)CC1	-21.4%
O=c1/c(=C/c2ccc3c(c2)OCO3)sc2nc3ccccc3n12	69.3%
COC(=O)c1c(N)sc(C)c1-c1ccc(C)cc1C	-10.6%
C=CCN1C(=O)/C(=C\c2ccc(O)cc2)C(=O)NC1=S	-14.8%
CC(C)OC(=O)c1c(-c2ccc(F)cc2)csc1N	1.3%
COc1ccc(/C=C2/C(=N)N3N=C(C(C)C)SC3=NC2=O)cc1OC	133%
Cc1ccc(Sc2ccc(/C=c3\sc4nc5ccccc5n4c3=O)o2)cc1	86.8%
CC(=O)c1cc2c(N)c(C(=O)c3ccc(Br)cc3)sc2nc1C	10.1%
Cc1cc(NC(=O)c2ccc(Cl)cc2Cl)ccc1NC(=O)c1ccccc1	-2.3%
O=C(O)c1ccc2c(c1)C(=O)N(c1ccc(-c3nnc(-c4ccccc4)o3)cc1)C2=O	9%
COc1cc(CNc2ccc(Br)cc2C)cc(OC)c1OC	13.2%
CCCC(C)NS(=O)(=O)c1ccccc1[N+](=O)[O-] (stereo not given)	3%
O=C(/C=C/c1ccc(-c2ccc(Br)cc2)o1)c1ccc([N+](=O)[O-])cc1	-1.7%
CC(=O)NC1=NC(=O)/C(=C\c2ccc(Cl)c(Cl)c2)S1	-13.5%
N#C/C(=C/c1ccc(-c2cc(Cl)ccc2Cl)o1)C(=O)O	2%
COC(=O)c1ccc(NC(=O)c2ccoc2C)cc1	-2.7%
CC(=O)Nc1cccc(-c2nc3cc(C)ccc3o2)c1C	99.7%
CCn1c2ccccc2c2cc(C=Nc3ccccc3C(=O)Nc3ccccc3)ccc21	-5.9%
CC(NC(=O)CN(c1cccc(C(F)(F)F)c1)S(C)(=O)=O)c1ccccc1 (stereo not given)	0.7%
Cc1cc(/C=C2/NC(=S)NC2=O)c(-c2ccccc2)n1-c1ccccc1	-14.7%
